Test results taken from paper PMC7862700, “An all-to-all approach to the identification of sequence-specific readers for epigenetic DNA modifications on cytosine”.

Key:
Experiment in all cases: DAPPL (digital affinity profiling via proximity ligation, sequencing); 10 mM Tris-HCl pH 7.5, 50 mM NaCl, 1 mM DTT, 4% glycerol, room temperature, 30 min; GST-TFs on glutathione beads, 16-mer random dsDNA library, 0.1% formaldehyde crosslink after washing; high values mean tight binding
ELK1 = biological target: T1, ELK1 (Homo sapiens, UniProt P19419 1-428); conditions: protein: recombinant; tags: N-terminal GST; dsDNA, one strand shown
T1 sequence: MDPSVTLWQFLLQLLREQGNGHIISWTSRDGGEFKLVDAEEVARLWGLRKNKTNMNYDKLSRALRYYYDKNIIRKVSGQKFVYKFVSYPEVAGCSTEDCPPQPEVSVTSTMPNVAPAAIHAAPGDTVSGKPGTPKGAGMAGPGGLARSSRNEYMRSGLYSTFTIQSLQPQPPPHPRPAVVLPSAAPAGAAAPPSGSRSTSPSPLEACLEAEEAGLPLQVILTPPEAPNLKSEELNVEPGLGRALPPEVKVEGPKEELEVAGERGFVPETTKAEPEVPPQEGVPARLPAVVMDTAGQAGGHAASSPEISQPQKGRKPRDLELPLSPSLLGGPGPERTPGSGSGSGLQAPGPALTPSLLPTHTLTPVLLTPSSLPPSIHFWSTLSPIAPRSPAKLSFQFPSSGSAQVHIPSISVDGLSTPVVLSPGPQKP
Summary of the method: (§1)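 Binding signal is each hexamer's read frequency for a factor divided by its frequency in the tag-only sample. The factors were GST-fused human transcription factors from yeast, captured on glutathione beads, DNA-barcoded and pooled with that sample. Pools were incubated with 200 nmole of a random double-stranded 16-mer DNA library in Tris/NaCl/DTT/glycerol buffer at room temperature for 30 min, then washed, crosslinked with 0.1% formaldehyde, proximity-ligated with BsaI/T4 ligase (1 h, 37 °C), PCR-amplified and sequenced on an Illumina NextSeq500.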

ELF1 = ELF1 (Homo sapiens, UniProt P32519 1-619); conditions: protein: recombinant; tags: N-terminal GST; dsDNA, one strand shown
Summary of the method: as §1

SPIB = SPIB (Homo sapiens, UniProt Q01892 1-262); conditions: protein: recombinant; tags: N-terminal GST; dsDNA, one strand shown
Summary of the method: as §1

ELK3 = biological target: T2, ELK3 (Homo sapiens, UniProt P41970 1-407); conditions: protein: recombinant; tags: N-terminal GST; dsDNA, one strand shown
T2 sequence: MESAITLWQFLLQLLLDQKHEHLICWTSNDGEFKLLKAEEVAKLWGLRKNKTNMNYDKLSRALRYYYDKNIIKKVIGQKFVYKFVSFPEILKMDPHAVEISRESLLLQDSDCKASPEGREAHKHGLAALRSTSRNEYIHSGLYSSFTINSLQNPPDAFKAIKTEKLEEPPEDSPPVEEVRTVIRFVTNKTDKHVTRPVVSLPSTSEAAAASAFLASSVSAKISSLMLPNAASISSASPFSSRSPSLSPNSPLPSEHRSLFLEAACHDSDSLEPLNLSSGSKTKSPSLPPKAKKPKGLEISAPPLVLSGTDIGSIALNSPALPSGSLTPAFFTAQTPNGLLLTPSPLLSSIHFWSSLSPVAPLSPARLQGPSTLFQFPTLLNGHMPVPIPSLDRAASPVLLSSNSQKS
Summary of the method: as §1

HSF1 = HSF1 (Homo sapiens, UniProt Q00613 1-529); conditions: protein: recombinant; tags: N-terminal GST; chain copies: 3; dsDNA, one strand shown
Summary of the method: as §1

SPIC = biological target: T3, SPIC (Homo sapiens, UniProt Q8N5J4 1-248); conditions: protein: recombinant; tags: N-terminal GST; dsDNA, one strand shown
T3 sequence: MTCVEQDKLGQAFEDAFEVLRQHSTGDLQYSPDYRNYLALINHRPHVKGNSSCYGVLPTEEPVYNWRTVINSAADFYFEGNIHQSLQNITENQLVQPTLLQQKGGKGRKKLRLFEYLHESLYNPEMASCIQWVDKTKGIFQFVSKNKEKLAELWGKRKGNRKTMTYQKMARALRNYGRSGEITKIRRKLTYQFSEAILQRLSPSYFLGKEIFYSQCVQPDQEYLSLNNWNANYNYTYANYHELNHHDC
Summary of the method: as §1

ELF4 = ELF4 (Homo sapiens, UniProt Q99607 1-663); conditions: protein: recombinant; tags: N-terminal GST; dsDNA, one strand shown
Summary of the method: as §1

ETV2 = biological target: T4, ETV2 (Homo sapiens, UniProt O00321 1-342); conditions: protein: recombinant; tags: N-terminal GST; dsDNA, one strand shown
T4 sequence: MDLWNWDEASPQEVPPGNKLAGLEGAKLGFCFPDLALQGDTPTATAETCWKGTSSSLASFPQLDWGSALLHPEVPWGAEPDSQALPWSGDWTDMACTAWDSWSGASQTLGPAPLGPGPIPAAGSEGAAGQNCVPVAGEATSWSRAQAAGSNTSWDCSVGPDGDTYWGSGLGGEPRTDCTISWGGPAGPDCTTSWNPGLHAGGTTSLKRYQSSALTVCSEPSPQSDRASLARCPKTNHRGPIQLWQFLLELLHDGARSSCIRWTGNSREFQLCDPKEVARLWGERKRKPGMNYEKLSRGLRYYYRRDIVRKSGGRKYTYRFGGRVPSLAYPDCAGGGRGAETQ
Summary of the method: as §1

ELF3 = biological target: T5, ELF3 (Homo sapiens, UniProt P78545 1-371); conditions: protein: recombinant; tags: N-terminal GST; dsDNA, one strand shown
T5 sequence: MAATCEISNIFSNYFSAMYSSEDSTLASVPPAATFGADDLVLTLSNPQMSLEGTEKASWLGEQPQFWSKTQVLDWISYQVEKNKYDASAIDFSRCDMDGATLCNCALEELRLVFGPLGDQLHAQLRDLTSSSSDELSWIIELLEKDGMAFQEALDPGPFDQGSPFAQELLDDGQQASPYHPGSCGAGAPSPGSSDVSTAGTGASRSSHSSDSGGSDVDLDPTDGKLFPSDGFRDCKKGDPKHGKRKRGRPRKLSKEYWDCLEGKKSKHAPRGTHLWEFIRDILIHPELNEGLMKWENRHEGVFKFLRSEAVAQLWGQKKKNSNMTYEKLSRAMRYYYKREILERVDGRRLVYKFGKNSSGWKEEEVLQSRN
Summary of the method: as §1

ERF = biological target: T6, ERF (Homo sapiens, UniProt P50548 1-548); conditions: protein: recombinant; tags: N-terminal GST; dsDNA, one strand shown
T6 sequence: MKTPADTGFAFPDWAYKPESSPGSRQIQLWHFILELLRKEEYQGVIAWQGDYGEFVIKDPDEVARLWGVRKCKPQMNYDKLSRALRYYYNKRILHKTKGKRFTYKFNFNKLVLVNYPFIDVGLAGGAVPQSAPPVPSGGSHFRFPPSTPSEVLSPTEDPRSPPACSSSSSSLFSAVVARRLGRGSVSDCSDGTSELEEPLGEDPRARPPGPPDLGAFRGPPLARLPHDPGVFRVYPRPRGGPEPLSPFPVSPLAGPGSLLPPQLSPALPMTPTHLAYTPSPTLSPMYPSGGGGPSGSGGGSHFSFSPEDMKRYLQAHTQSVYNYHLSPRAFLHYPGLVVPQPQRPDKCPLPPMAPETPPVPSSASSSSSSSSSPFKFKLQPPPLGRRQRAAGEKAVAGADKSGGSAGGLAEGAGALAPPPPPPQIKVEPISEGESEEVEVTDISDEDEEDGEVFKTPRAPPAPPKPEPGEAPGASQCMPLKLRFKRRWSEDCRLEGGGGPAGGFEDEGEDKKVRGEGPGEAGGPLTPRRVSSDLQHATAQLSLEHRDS
Summary of the method: as §1

ETV3L = biological target: T7, ETV3L (Homo sapiens, UniProt Q6ZN32 1-361); conditions: protein: recombinant; tags: N-terminal GST; dsDNA, one strand shown
T7 sequence: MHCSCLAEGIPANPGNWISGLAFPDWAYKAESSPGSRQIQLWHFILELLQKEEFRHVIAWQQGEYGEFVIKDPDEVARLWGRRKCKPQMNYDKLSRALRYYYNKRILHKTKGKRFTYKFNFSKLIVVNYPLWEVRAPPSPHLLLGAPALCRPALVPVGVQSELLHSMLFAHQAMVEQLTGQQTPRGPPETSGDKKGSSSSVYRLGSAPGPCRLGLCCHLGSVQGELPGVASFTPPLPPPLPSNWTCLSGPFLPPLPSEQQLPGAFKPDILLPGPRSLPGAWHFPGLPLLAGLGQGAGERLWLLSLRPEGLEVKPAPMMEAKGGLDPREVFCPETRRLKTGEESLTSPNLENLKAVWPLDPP
Summary of the method: as §1

ETS2 = biological target: T8, ETS2 (Homo sapiens, UniProt P15036 1-469); conditions: protein: recombinant; tags: N-terminal GST; dsDNA, one strand shown
T8 sequence: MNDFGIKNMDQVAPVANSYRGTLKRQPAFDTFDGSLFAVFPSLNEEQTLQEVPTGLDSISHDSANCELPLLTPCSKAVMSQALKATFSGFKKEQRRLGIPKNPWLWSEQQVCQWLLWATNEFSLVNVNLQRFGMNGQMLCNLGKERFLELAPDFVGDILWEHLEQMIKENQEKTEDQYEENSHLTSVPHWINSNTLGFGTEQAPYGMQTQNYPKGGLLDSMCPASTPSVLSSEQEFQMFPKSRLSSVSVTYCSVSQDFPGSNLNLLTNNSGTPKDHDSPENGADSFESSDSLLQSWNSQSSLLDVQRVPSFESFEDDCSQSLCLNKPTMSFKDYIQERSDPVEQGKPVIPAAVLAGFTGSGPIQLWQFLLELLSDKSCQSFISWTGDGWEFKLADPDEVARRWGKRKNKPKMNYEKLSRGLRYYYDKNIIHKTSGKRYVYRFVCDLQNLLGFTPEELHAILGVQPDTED
Summary of the method: as §1

SPI1 = SPI1 (Homo sapiens, UniProt P17947 1-270); conditions: protein: recombinant; tags: N-terminal GST; dsDNA, one strand shown
Summary of the method: as §1

ELK4 = biological target: T9, ELK4 (Homo sapiens, UniProt P28324-2 1-405); conditions: protein: recombinant; tags: N-terminal GST; dsDNA, one strand shown
T9 sequence: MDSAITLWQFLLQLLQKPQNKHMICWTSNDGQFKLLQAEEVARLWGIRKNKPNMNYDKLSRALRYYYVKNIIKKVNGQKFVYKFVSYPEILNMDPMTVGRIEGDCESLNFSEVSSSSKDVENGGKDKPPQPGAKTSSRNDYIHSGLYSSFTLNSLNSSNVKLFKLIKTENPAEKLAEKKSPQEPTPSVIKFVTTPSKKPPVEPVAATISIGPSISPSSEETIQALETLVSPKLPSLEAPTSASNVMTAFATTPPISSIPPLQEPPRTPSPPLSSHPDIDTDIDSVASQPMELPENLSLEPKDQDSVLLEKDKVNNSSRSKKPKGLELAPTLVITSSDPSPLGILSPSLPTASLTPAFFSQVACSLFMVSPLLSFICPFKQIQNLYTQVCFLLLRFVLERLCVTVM
Summary of the method: as §1

Chain of ELF4 (Q99607 whole entry): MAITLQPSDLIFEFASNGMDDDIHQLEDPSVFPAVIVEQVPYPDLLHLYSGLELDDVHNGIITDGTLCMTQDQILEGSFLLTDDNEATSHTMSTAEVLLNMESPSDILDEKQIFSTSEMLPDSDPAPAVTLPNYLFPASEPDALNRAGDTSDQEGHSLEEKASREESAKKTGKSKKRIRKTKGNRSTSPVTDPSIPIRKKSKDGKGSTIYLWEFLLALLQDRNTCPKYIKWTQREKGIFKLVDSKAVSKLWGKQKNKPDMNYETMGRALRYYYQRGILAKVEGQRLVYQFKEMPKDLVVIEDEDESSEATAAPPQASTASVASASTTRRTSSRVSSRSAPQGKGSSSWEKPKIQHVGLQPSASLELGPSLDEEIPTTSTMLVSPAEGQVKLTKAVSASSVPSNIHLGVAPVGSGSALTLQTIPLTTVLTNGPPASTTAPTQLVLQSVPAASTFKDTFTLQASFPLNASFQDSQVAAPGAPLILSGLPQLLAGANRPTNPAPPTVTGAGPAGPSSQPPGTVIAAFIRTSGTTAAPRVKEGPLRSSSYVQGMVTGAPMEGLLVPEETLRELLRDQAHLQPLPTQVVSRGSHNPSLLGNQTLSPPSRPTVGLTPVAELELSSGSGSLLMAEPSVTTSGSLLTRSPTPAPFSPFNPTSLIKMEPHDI
Chain of HSF1 (Q00613 whole entry): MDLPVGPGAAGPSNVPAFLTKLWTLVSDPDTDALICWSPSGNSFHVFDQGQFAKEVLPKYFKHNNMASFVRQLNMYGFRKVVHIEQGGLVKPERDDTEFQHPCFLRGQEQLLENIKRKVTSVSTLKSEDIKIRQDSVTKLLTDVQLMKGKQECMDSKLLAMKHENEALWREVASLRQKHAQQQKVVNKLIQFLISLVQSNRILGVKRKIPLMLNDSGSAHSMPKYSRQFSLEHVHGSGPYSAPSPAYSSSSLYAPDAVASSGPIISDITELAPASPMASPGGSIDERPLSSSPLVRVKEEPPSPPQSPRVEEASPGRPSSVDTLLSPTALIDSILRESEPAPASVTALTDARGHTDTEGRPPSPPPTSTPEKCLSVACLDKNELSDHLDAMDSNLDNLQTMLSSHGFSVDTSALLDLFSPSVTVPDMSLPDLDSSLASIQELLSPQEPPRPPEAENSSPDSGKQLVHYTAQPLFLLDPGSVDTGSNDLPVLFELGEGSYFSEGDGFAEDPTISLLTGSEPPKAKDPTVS
Chain of SPIB (Q01892 whole entry): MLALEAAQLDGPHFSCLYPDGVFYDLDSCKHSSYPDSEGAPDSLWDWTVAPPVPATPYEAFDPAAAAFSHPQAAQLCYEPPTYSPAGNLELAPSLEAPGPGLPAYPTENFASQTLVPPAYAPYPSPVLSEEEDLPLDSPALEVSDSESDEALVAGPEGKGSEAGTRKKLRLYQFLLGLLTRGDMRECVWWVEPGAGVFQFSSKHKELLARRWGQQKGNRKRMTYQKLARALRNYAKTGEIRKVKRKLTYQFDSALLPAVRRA
Chain of ELF1 (P32519 whole entry): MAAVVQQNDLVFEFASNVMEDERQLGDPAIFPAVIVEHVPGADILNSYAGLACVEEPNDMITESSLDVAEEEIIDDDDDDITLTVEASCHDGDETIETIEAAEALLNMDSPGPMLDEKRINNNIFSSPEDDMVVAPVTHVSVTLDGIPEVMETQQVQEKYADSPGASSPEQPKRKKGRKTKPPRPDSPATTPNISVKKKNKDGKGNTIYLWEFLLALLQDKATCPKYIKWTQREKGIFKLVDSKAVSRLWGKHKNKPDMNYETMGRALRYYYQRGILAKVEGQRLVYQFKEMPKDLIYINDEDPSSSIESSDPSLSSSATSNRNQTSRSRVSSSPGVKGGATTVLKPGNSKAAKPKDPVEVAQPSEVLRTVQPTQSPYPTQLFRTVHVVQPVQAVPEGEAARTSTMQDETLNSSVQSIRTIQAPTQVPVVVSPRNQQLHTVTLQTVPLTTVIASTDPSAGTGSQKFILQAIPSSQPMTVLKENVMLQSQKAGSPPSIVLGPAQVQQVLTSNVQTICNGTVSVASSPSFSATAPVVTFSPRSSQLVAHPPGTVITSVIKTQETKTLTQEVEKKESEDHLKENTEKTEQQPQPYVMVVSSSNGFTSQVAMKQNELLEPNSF

Sequence | binding signal (ELK1) | binding signal (ELF1) | binding signal (SPIB) | binding signal (ELK3) | binding signal (HSF1) | binding signal (SPIC) | binding signal (ELF4) | binding signal (ETV2) | binding signal (ELF3) | binding signal (ERF) | binding signal (ETV3L) | binding signal (ETS2) | binding signal (SPI1) | binding signal (ELK4)
AACCGA | 1.02 fold enrichment (6-mer frequency, TF over GST control) | 1.04 fold enrichment (6-mer frequency, TF over GST control) | 1.03 fold enrichment (6-mer frequency, TF over GST control) | 1.01 fold enrichment (6-mer frequency, TF over GST control) | 1.04 fold enrichment (6-mer frequency, TF over GST control) | 1.09 fold enrichment (6-mer frequency, TF over GST control) | 1.02 fold enrichment (6-mer frequency, TF over GST control) | 1.13 fold enrichment (6-mer frequency, TF over GST control) | 1.04 fold enrichment (6-mer frequency, TF over GST control) | 1 fold enrichment (6-mer frequency, TF over GST control) | 1.07 fold enrichment (6-mer frequency, TF over GST control) | 1.03 fold enrichment (6-mer frequency, TF over GST control) | – | –
TGAAAG | – | 1.05 fold enrichment (6-mer frequency, TF over GST control) | 1.04 fold enrichment (6-mer frequency, TF over GST control) | – | 1.08 fold enrichment (6-mer frequency, TF over GST control) | 1.01 fold enrichment (6-mer frequency, TF over GST control) | 1.01 fold enrichment (6-mer frequency, TF over GST control) | – | – | – | 1.04 fold enrichment (6-mer frequency, TF over GST control) | 1.01 fold enrichment (6-mer frequency, TF over GST control) | 1.05 fold enrichment (6-mer frequency, TF over GST control) | 1.06 fold enrichment (6-mer frequency, TF over GST control)
